According to PubChem BioAssay (NCATS):
Values joined by “and” are separate entries in the source; they are usually repeats but may differ in a detail not shown here. Equal values may be shown once. Results filed as inconclusive are left out. Unmarked numbers belong to inactive results. Active and inactive are the calls of the source. Unless noted, calls follow the shape of the dose curve; as a rule, active = well fitted curve in the direction sought with a large enough effect; inconclusive = small, poorly fitted or top-dose-only effect, or another doubt; inactive = no such curve, though single readings can be large; an effect the other way counts as inactive or inconclusive.

Key:
[1] = target: Cellular tumor antigen p53 (Homo sapiens) (UniProt P04637); test: Primary qHTS for small molecule compounds that upregulate eGFP-tagged delta133p53alpha (in N-terminal) cells. (AID 2060322); conditions: NCI-H358 eGFP-delta133p53alpha fluorescence, 24 h; activation: active compounds read high; also: nearly all actives have a fitted effect of over 75% in size;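 as to activation: cells pre-induced with doxycycline then dosed without doxycycline; 0% = DMSO vehicle and 100% = reference activator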
Outline: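 NCI-H358 cells pre-induced 24 h with 10 ng/ml doxycycline for eGFP-delta133p53alpha, plated dox-free and exposed 24 h at 37C to titrated compounds. Fixed, Hoechst-stained; gated GFP peak intensity by laser scanning cytometry, normalized to DMSO (0%) and 57.5 uM 5-azacytidine (100%).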

[2] = target: Aldehyde dehydrogenase, mitochondrial (Homo sapiens) (UniProt P05091); test: qHTS for Inhibitors of the Aldehyde Dehydrogenase Family (ALDH2) Confirmatory screens (AID 2061303; active = well fitted inhibition curve with a large enough effect; title and protocol of this record describe different tests; also: nearly all actives have a fitted effect of over 45% in size); conditions: ALDH inhibition qHTS; series mostly up to 45.4 µM
[3] = target: Aldehyde dehydrogenase, mitochondrial (Homo sapiens) (UniProt P05091); test: qHTS for Inhibitors of the Aldehyde Dehydrogenase Family (ALDH2) Primary screen (AID 2061308); conditions: ALDH2 enzyme inhibition qHTS, 1536-well; series mostly up to 56 µM; also: nearly all actives have a fitted effect of over 55% in size
[4] = target: Retinaldehyde dehydrogenase 3 (Homo sapiens) (UniProt P47895); test: qHTS for Inhibitors of the Aldehyde Dehydrogenase Family (ALDH1A3) Confirmatory screens (AID 2061311); conditions: ALDH inhibition qHTS; series mostly up to 46 µM; also: nearly all actives have a fitted effect of over 60% in size
[5] = target: Retinaldehyde dehydrogenase 3 (Homo sapiens) (UniProt P47895); test: qHTS for Inhibitors of the Aldehyde Dehydrogenase Family (ALDH1A3) Validation screen (AID 2061312); conditions: ALDH1A3 enzyme inhibition qHTS validation, fluorescence; series mostly up to 84.7 µM; also: nearly all actives have a fitted effect of over 45% in size
[6] = target: Retinal dehydrogenase 2 (Homo sapiens) (UniProt O94788); test: qHTS for Inhibitors of the Aldehyde Dehydrogenase Family (ALDH1A2) Confirmation screens (AID 2061314); conditions: ALDH1A2 enzyme inhibition qHTS confirmation; series mostly up to 45.9 µM; also: nearly all actives have a fitted effect of over 65% in size
[7] = target: Aldehyde dehydrogenase 1A1 (Homo sapiens) (UniProt P00352); test: qHTS for Inhibitors of the Aldehyde Dehydrogenase Family (ALDH1A1) Confirmatory screens (AID 2061316); conditions: ALDH inhibition qHTS; series mostly up to 47.3 µM; also: nearly all actives have a fitted effect of over 65% in size
[8] = BET inhibitor-based combinations targeting novel dependencies in MECOM-rearranged (r) AML: OCI-AML3 cell line (AID 2202232); conditions: CellTiter-Glo luminescence, 48 h; Potency: OCI-AML3 viability; series mostly up to 46 µM; also: nearly all actives have a fitted effect of over 35% in size
Outline: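 Luminescent ATP readout (CellTiter-Glo) after 48 hr drug exposure gives viability. Curves span 11 concentrations and are normalized to DMSO and empty wells. Activity is reported as area under the curve and its Z-transform within each cell line.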

[9] = BET inhibitor-based combinations targeting novel dependencies in MECOM-rearranged (r) AML: MV-4-11 cell line (AID 2202233); conditions: MV-4-11 AML viability, CellTiter-Glo luminescence, 48 h; series mostly up to 46 µM; also: nearly all actives have a fitted effect of over 45% in size
Outline: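 Luminescent ATP readout (CellTiter-Glo, 15 min at room temperature) after 48 hr drug exposure gave viability. Dose-response curves, normalized to DMSO and empty-well controls, were summarized as area under the curve and its mean-centred Z-score.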

[10] = target: Retinaldehyde dehydrogenase 3 (Homo sapiens) (UniProt P47895); test: qHTS for Inhibitors of the Aldehyde Dehydrogenase Family (ALDH1A3) Primary screen (AID 2061315); conditions: ALDH inhibition qHTS; series mostly up to 56 µM
Potency is read from the fitted curve at half-maximal effect.

Sequence of Cellular tumor antigen p53 (Homo sapiens) (P04637 whole entry, looked up): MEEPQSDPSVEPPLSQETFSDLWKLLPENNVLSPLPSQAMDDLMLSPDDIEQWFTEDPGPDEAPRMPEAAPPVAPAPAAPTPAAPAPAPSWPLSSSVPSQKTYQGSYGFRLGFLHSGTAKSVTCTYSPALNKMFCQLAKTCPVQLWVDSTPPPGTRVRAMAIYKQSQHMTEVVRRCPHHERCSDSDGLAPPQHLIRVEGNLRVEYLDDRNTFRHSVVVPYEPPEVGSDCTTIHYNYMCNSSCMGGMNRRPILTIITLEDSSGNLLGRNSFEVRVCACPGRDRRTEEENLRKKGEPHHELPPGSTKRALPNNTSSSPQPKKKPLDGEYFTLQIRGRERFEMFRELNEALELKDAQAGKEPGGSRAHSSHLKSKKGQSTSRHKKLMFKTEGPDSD

SMILES	activation [1]	Potency [2]	Potency [3]	Potency [4]	Potency [5]	Potency [6]	Potency [7]	Potency [8]	Potency [9]	Potency [1]	Potency [10]
O=C(CCCCCCC(=O)Nc1ccccc1)NO	17.7% and 26.7%	inactive	inactive	inactive	22.4 µM (active)	inactive	inactive	1.86 µM (active)	0.742 µM (active)		
C/C=C/C=C/c1cc2c(C=O)c(O)c(CC=C(C)C)cc2o1		11.3 µM (active)	28.2 µM (active)			10.1 µM (active)	11.3 µM (active)			26.9 µM (active)	inactive
C=C[C@H]1[C@H](O[C@@H]2O[C@H](CO)[C@@H](O)[C@H](O)[C@H]2O)OC=C(C(=O)OC)[C@H]1CCOC(=O)c1cc(O)c(O)c(O)c1	0%	inactive	inactive	6.18 µM (active)		inactive	inactive				
Clc1ncoc1-c1c[nH]c2ccccc12	11.5%	inactive	inactive	inactive		inactive					inactive
O=C(O)c1cc(O[C@@H]2O[C@H](CO[C@@H]3OC[C@@H](O)[C@H](O)[C@H]3O)[C@@H](O)[C@H](O)[C@H]2O)c2ccccc2c1O	9.92%	inactive		1.38 µM (active)		2.46 µM (active)	0.693 µM (active)				2.82 µM (active)
COc1ccc(-c2ccn(CC[C@](C)(C(=O)NO)S(C)(=O)=O)c(=O)c2)c(F)c1	-16.3%	7.94 µM (active)	inactive	7.98 µM (active)		5.65 µM (active)	2.52 µM (active)				
CC(CC(C)O[C@@H]1O[C@H](CO)[C@@H](O)[C@H](O)[C@H]1O)OC(=O)/C=C/c1ccc(O)cc1 (some centres undefined)	3.82%	inactive	inactive			inactive					inactive
